The source of these data is PubChem BioAssay (EPA / NIEHS).

Active and inactive are the calls of the source. The calls were made as follows: active = hit-call score of the fitted dose curve at least 0.9, where 1 is the maximum; inactive = score below 0.9.

What all share (details): mRNA level, 48 h; actives raise or lower the signal
Read-out in assay [1]: Bcl-2 (BAX) gene, BAX (gene 581)
Briefly: LTEA_HepaRG_BAX: Life Technologies and Expression Analysis (LTEA) Assay for Bcl-2 (BAX) gene using HepaRG (AID 2283470). An outline of the steps: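 Differentiated human HepaRG cells, plated 48 h then switched to serum-free induction medium, were exposed 48 h to 8 half-log concentrations up to 100 uM in 0.5% DMSO; BAX mRNA measured by qRT-PCR, normalized to ACTB, GAPDH, POLR2A.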

Read-out in assay [2]: adenosine kinase (ADK) gene, ADK (gene 132)
The assay is described as follows: LTEA_HepaRG_ADK: Life Technologies and Expression Analysis (LTEA) Assay for adenosine kinase (ADK) gene using HepaRG (AID 2283471). An outline of the steps:
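HepaRG (human liver), 48 h chemical exposure, 8-pt half-log series, top 100 uM, 0.5% DMSO vehicle. Readout: ADK mRNA by qRT-PCR vs housekeeping genes; bidirectional curve fit relative to DMSO baseline.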

Read-out in assay [3]: Alpha-fetoprotein (AFP) gene, AFP (gene 174)
Briefly: LTEA_HepaRG_AFP: Life Technologies and Expression Analysis (LTEA) Assay for Alpha-fetoprotein (AFP) gene using HepaRG (AID 2283472). An outline of the steps: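 Human HepaRG cells plated 48 h, then switched to serum-free induction medium and exposed in duplicate for 48 h to 8-point half-log series from 100 uM in 0.5% DMSO. AFP mRNA by qRT-PCR, normalized to ACTB, GAPDH, POLR2A; bidirectional fit versus DMSO.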

Read-out in assay [4]: BCL2L11 (gene 10018)
Briefly: LTEA_HepaRG_BCL2L11: Life Technologies and Expression Analysis (LTEA) Assay for Bcl-2 (BCL2L11) gene using HepaRG (AID 2283473). Summed up:
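Differentiated human HepaRG cells in serum-free induction medium were exposed in duplicate for 48 h to eight concentrations (top 100 uM, half-log steps, 0.5% DMSO). BCL2L11 mRNA was quantified by TaqMan qRT-PCR, normalized to ACTB/GAPDH/POLR2A, bidirectional fit versus DMSO.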

Read-out in assay [5]: Apolipoprotein A-V (APOA5) gene, APOA5 (gene 116519)
Briefly: LTEA_HepaRG_APOA5: Life Technologies and Expression Analysis (LTEA) Assay for Apolipoprotein A-V (APOA5) gene using HepaRG (AID 2283474). An outline of the steps:
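Differentiated human HepaRG cells were exposed in duplicate for 48 h to eight half-log concentrations from 100 uM in 0.5% DMSO. APOA5 mRNA was quantified by TaqMan qRT-PCR, normalized to ACTB, GAPDH and POLR2A, and fitted bidirectionally against DMSO.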

Read-out in assay [6]: Apoptosis regulator Bcl-2 (Homo sapiens) (UniProt P10415)
The assay is described as follows: LTEA_HepaRG_BCL2: Life Technologies and Expression Analysis (LTEA) Assay for Bcl-2 gene using HepaRG (AID 2283475). Summed up:
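Differentiated HepaRG cells in serum-free induction medium were exposed for 48 h to eight half-log concentrations up to 100 uM in 0.5% DMSO, in duplicate. BCL2 mRNA was quantified by TaqMan qRT-PCR normalised to ACTB, GAPDH and POLR2A, with bidirectional fitting versus DMSO.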

Read-out in assay [7]: Bcl-2 (BID) gene, BID (gene 637)
The assay is described as follows: LTEA_HepaRG_BID: Life Technologies and Expression Analysis (LTEA) Assay for Bcl-2 (BID) gene using HepaRG (AID 2283476). An outline of the steps:
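Differentiated HepaRG cells in serum-free induction medium were exposed in duplicate for 48 h to eight half-log concentrations up to 100 uM in 0.5% DMSO. BID mRNA was quantified by qRT-PCR, normalized to ACTB, GAPDH and POLR2A.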

Read-out in assay [8]: Caspase-3 (Homo sapiens) (UniProt P42574)
The assay is described as follows: LTEA_HepaRG_CASP3: Life Technologies and Expression Analysis (LTEA) Assay for cysteine-aspartic acid protease (CASP3) using HepaRG (AID 2283477). Summed up: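 Differentiated human HepaRG cells in serum-free induction medium were exposed 48 h to 8-point half-log concentrations from 100 uM (0.5% DMSO vehicle). CASP3 mRNA was measured by qRT-PCR, normalised to ACTB, GAPDH and POLR2A, with bidirectional fitting against DMSO.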

Read-out in assay [9]: Cytochrome P450 (CYP24A1), CYP24A1 (gene 1591)
Briefly: LTEA_HepaRG_CYP24A1: Life Technologies and Expression Analysis (LTEA) Assay for Cytochrome P450 (CYP24A1) using HepaRG (AID 2283478). Summed up: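 Differentiated HepaRG cells, pre-cultured 48 h, were exposed in duplicate for 48 h in serum-free induction medium to 8 half-log concentrations (top 100 uM, 0.5% DMSO). CYP24A1 mRNA was quantified by TaqMan qRT-PCR, normalized to ACTB/GAPDH/POLR2A, fitted bidirectionally versus DMSO.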

Read-out in assay [10]: Cytochrome P450 (CYP1A2), CYP1A2 (gene 1544)
Briefly: LTEA_HepaRG_CYP1A2: Life Technologies and Expression Analysis (LTEA) Assay for Cytochrome P450 (CYP1A2) using HepaRG (AID 2283479). An outline of the steps:
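Differentiated human HepaRG cells in serum-free induction medium were exposed in duplicate for 48 h to 8-point half-log concentrations up to 100 uM in 0.5% DMSO. CYP1A2 mRNA measured by qRT-PCR, normalized to ACTB, GAPDH, POLR2A; bidirectional fit vs DMSO.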

Read-out in assay [11]: cysteine-aspartic acid protease (CASP8), CASP8 (gene 841)
Briefly: LTEA_HepaRG_CASP8: Life Technologies and Expression Analysis (LTEA) Assay for cysteine-aspartic acid protease (CASP8) using HepaRG (AID 2283480). An outline of the steps:
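Differentiated HepaRG cells in serum-free induction medium, 48 h exposure, eight-point half-log series from 100 uM in 0.5% DMSO, duplicates. CASP8 mRNA by qRT-PCR, normalized to ACTB, GAPDH, POLR2A; bidirectional fit versus DMSO.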

Read-out in assay [12]: Cytochrome P450 (CYP2B6), CYP2B6 (gene 1555)
The assay is described as follows: LTEA_HepaRG_CYP2B6: Life Technologies and Expression Analysis (LTEA) Assay for Cytochrome P450 (CYP2B6) using HepaRG (AID 2283481). An outline of the steps: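 Differentiated HepaRG cells, serum-free induction medium, exposed 48 h in duplicate to 8-point half-log concentrations from 100 uM in 0.5% DMSO. CYP2B6 mRNA by qRT-PCR, normalized to ACTB, GAPDH, POLR2A; bidirectional fit versus DMSO.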

Read-out in assay [13]: Cytochrome P450 2C19 (Homo sapiens) (UniProt P33261)
Briefly: LTEA_HepaRG_CYP2C19: Life Technologies and Expression Analysis (LTEA) Assay for CYP2C19 using HepaRG (AID 2283482). An outline of the steps:
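Differentiated human HepaRG cells were exposed for 48 h in serum-free induction medium to 8 concentrations (top 100 uM, half-log steps, 0.5% DMSO). CYP2C19 mRNA was measured by qRT-PCR, normalized to ACTB/GAPDH/POLR2A, and fitted bidirectionally against DMSO.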

Read-out in assay [14]: CYP2C8 (gene 1558)
The assay is described as follows: LTEA_HepaRG_CYP2C8: Life Technologies and Expression Analysis (LTEA) Assay for CYP2C8 using HepaRG (AID 2283483). Summed up: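 Differentiated HepaRG cells in serum-free induction medium exposed 48 h in duplicate to 8 half-log concentrations from 100 uM in 0.5% DMSO. CYP2C8 mRNA by qRT-PCR normalized to ACTB, GAPDH, POLR2A; bidirectional fit versus DMSO.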

Read-out in assay [15]: CYP2C9 (gene 1559)
Briefly: LTEA_HepaRG_CYP2C9: Life Technologies and Expression Analysis (LTEA) Assay for CYP2C9 using HepaRG (AID 2283484). Summed up: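 Differentiated human HepaRG cells in serum-free induction medium were exposed 48 h to chemicals in 8-point half-log series from 100 uM (0.5% DMSO), in duplicate. CYP2C9 mRNA was measured by qRT-PCR, normalized to ACTB/GAPDH/POLR2A, with bidirectional fitting versus DMSO.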

Read-out in assay [16]: CYP2E1 (gene 1571)
Briefly: LTEA_HepaRG_CYP2E1: Life Technologies and Expression Analysis (LTEA) Assay for CYP2E1 using HepaRG (AID 2283485). Summed up:
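HepaRG cells in serum-free induction medium exposed 48 h to test chemicals, 8 half-log concentrations up to 100 uM in 0.5% DMSO, duplicate. CYP2E1 mRNA by qRT-PCR, normalized to ACTB, GAPDH, POLR2A; bidirectional fit versus DMSO.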

Read-out in assay [17]: CYP4A11 (gene 1579)
Briefly: LTEA_HepaRG_CYP4A11: Life Technologies and Expression Analysis (LTEA) Assay for CYP4A11 using HepaRG (AID 2283486). Summed up:
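Differentiated HepaRG cells, serum-free induction medium, exposed 48 h in duplicate to 8-point half-log series from 100 uM in 0.5% DMSO. CYP4A11 mRNA measured by qRT-PCR, normalized to ACTB, GAPDH, POLR2A; bidirectional fit versus DMSO.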

Read-out in assay [18]: Cytochrome P450 3A4 (Homo sapiens) (UniProt P08684)
Briefly: LTEA_HepaRG_CYP3A4: Life Technologies and Expression Analysis (LTEA) Assay for CYP3A4 using HepaRG (AID 2283487). An outline of the steps:
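CYP3A4 transcript measured by TaqMan qRT-PCR and normalized to three housekeeping genes after 48 h chemical exposure of human HepaRG cells. Top concentration 100 uM, half-log steps, 0.5% DMSO vehicle; gain or loss fitted against DMSO baseline.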

Read-out in assay [19]: DNA damage-inducible transcript 3 (DDIT3), DDIT3 (gene 1649)
The assay is described as follows: LTEA_HepaRG_DDIT3: Life Technologies and Expression Analysis (LTEA) Assay for DNA damage-inducible transcript 3 (DDIT3) using HepaRG (AID 2283488). Summed up: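 Differentiated human HepaRG cells in serum-free induction medium were exposed in duplicate for 48 h to 8 concentrations (top 100 uM, half-log steps, 0.5% DMSO). DDIT3 mRNA measured by TaqMan qRT-PCR, normalized to ACTB/GAPDH/POLR2A; bidirectional fit versus DMSO.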

Read-out in assay [20]: Pro-epidermal growth factor (Homo sapiens) (UniProt P01133)
The assay is described as follows: LTEA_HepaRG_EGF: Life Technologies and Expression Analysis (LTEA) Assay for Epidermal growth factor (EGF) using HepaRG (AID 2283489). Summed up:
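Differentiated human HepaRG cells, plated 48 h then switched to serum-free induction medium, were exposed for 48 h to test chemicals (8-point half-log series, top 100 uM, 0.5% DMSO). EGF mRNA was quantified by qRT-PCR, normalized to ACTB, GAPDH, POLR2A.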

Chain of Apoptosis regulator Bcl-2 (Homo sapiens) (P10415 whole entry, looked up): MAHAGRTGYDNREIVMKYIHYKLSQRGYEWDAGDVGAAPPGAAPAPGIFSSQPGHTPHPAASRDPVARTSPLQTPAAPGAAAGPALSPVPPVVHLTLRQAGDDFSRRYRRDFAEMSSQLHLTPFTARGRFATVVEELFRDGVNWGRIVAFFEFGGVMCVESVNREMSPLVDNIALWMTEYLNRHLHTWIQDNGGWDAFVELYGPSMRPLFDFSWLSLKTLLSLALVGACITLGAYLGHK
Chain of Cytochrome P450 3A4 (Homo sapiens) (P08684 whole entry, looked up): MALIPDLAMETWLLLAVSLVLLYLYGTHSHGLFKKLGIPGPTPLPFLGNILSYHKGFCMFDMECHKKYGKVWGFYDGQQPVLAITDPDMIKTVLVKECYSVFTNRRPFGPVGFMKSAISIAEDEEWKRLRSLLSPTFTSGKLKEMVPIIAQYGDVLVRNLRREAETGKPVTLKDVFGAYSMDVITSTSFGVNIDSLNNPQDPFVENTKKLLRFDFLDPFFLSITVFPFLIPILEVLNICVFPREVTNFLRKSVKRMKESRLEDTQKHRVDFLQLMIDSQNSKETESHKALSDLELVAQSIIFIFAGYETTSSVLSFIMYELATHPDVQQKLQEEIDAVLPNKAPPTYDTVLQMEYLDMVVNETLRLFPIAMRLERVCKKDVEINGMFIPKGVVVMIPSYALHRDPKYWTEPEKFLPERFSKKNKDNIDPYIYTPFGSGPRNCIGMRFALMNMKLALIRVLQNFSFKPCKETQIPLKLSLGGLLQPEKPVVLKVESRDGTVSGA
Chain of Caspase-3 (Homo sapiens) (P42574 whole entry, looked up): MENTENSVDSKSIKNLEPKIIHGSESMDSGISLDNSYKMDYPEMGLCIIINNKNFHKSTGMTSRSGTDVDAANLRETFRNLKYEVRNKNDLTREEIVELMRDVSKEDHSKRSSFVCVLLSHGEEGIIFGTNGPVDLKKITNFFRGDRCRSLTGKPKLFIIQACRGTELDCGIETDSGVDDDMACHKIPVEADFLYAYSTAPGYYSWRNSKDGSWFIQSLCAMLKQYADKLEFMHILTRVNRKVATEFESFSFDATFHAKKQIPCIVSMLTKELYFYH
Chain of Cytochrome P450 2C19 (Homo sapiens) (P33261 whole entry, looked up): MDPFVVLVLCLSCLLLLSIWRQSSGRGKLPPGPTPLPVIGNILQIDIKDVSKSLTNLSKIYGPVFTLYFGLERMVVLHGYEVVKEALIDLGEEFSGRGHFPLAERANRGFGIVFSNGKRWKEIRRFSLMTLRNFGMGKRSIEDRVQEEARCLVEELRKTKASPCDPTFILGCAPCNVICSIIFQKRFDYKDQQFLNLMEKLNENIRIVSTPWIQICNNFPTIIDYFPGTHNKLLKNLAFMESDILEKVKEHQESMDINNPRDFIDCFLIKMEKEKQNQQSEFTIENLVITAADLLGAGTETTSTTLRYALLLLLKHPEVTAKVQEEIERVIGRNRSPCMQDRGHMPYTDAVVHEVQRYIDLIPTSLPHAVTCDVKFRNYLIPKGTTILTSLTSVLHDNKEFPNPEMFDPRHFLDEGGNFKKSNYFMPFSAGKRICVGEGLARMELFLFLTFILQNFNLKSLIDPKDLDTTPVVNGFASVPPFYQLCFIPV

Usually AC50 stands for the midpoint of the concentration-response curve, whichever way the signal moves. Regarding `O=C(CCl)c1ccccc1`, the compound was called inactive in assay [1], in [2], in assay [3], in assay [4], in [5] and in [6]. For the same compound, the compound was classed as inactive in assay [7], in assay [8], in assay [9], in assay [10], in assay [11] and in assay [13]. The call in [14], in assay [15], in [16], in [17], in assay [18] and in assay [19] was inactive. Besides, the outcome in [20] was inactive. Further, in [12], the concentration at half-maximal activity (AC50) is 50 µM (active).
Regarding `O=[N+]([O-])c1ccc(Cl)cc1`, the result in assay [1], in assay [2], in [3], in [4], in assay [5] and in [6] was inactive. The compound was classed as inactive in assay [7], in assay [8], in assay [9], in assay [10], in [11] and in assay [12]. In addition, the call in [13], in [14], in [15], in [16], in assay [17] and in assay [18] was inactive. The compound was classed as inactive in assay [19] and in [20].
